PubChem BioAssay AID687001 (Broad Institute, 2013)
Measured potencies and affinities stand elsewhere. Active and inactive are the calls of the source.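 Rule for the calls: active = signal-lowering compounds whose fitted half-maximal concentration is at or below twice the top tested dose in every run; inconclusive = runs disagree, flat 30 to 70% inhibition, or poor curve fit; inactive = the rest.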

target: Protein S100-A4 (Homo sapiens) (UniProt P26447); assay: S100A4-myosin IIA binding inhibitor potency, dose response, biochemical, fluorescence polarization, cherry-picked hits (AID 687001); details: FP, S100A4/TAMRA-myosin IIA peptide binding; series mostly up to 11 µM
Sequence (P26447 whole entry, looked up): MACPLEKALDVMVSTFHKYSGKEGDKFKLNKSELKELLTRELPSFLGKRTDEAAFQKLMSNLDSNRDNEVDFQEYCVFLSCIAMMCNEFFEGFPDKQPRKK

outcome, inactive:
CCCCCn1c(C)c(CC(=O)Nc2ccc(Oc3cccnc3)c(C)c2)c2ccccc21
CCNC(=O)NC(=O)CSc1cccc(C(F)(F)F)c1
CC(C)NC(=O)N(C)C[C@H]1Oc2ccc(NS(=O)(=O)c3ccc(F)cc3)cc2C(=O)N([C@H](C)CO)C[C@@H]1C
Cn1c(-c2ccc(Cl)cc2)cnc1NCc1cc2c(cc1[N+](=O)[O-])OCO2
Cn1c(=O)[nH]c(=O)c2c1nc(SCC(=O)O)n2CCOc1ccccc1
O=C(CCC1CCN(C(=O)c2ccco2)CC1)NCc1ccc(F)cc1
O=C(CSc1nc2cc(Cl)ccc2s1)c1ccco1
COc1cccc(CNC(=O)C2CCCN(S(=O)(=O)c3ccc4c(c3)C(C)(C)C(=O)N4C)C2)c1 (centres undefined)
Cn1c(=O)c2sccc2n2c(CCCC(=O)N3CCN(c4ccccn4)CC3)nnc12
CCCc1cc(C(=O)Nc2cccc3ccccc23)n(C)n1
C[C@@H]1CN([C@@H](C)CO)C(=O)Cc2cc(NC(=O)CCN3CCOCC3)ccc2O[C@@H]1CN(C)C
COc1ccc(S(=O)(=O)Nc2ccc3c(c2)C(=O)N([C@@H](C)CO)C[C@@H](C)[C@H](CN(C)C(=O)Nc2ccccc2)OCCCC[C@@H](C)O3)cc1
CCOC1=C2[C@H](c3ccccc3)N(S(=O)(=O)c3ccc(C)cc3)C(C(C)(C)C)[C@H]2C(C#N)(C#N)C(C#N)(C#N)C1 (some centres undefined)
Cc1ccc(CCNC(=O)c2ccc(CS(=O)(=O)c3ccccc3C)o2)cc1
